Common to all, as to assay: NCI-60 one-dose screen, 48 h (100 = growth as untreated, 0 = no growth, -100 = all killed)
Assay [1] relates to HCT-15 colon. The note with it: 10 µM.
Assay [2] relates to HT29 colon. The note with it: 10 µM.
Assay [3] relates to SNB-75 CNS. The settings on record: 10 µM.
For assay [4], the system named is SNB-19 CNS. The settings on record: 10 µM.
Assay [5] deals with U251 CNS. The settings on record: 10 µM.
The subject of assay [6] is PC-3 prostate. The settings on record: 10 µM.
Assay [7] has as its system SK-MEL-5 melanoma. The settings on record: 10 µM.
For assay [8], the system named is UACC-62 melanoma. The note with it: 10 µM unless noted.
Assay [9] concerns LOX IMVI melanoma. The note with it: 10 µM.
The test system of assay [10] is SK-MEL-28 melanoma. The settings on record: 10 µM.
Assay [11] has as its system SK-MEL-2 melanoma. The note with it: 10 µM.
The test system of assay [12] is EKVX NSCLC. The note with it: 10 µM.
Assay [13] concerns SN12C renal. The note with it: 10 µM.
Assay [14] relates to UO-31 renal. The note with it: 10 µM.
Assay [15] concerns TK-10 renal. The settings on record: 10 µM unless noted.
Assay [16] concerns ACHN renal. The note with it: 10 µM.
The test system of assay [17] is CAKI-1 renal. The note with it: 10 µM.
In assay [18] the test system is A498 renal. The settings on record: 10 µM.
Assay [19] deals with CCRF-CEM leukemia. The settings on record: 10 µM.
Assay [20] concerns MOLT-4 leukemia. The note with it: 10 µM.

The panel holds about 83,000 compounds, 20% with a hit somewhere; the sample as a whole holds those more often.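 Negative percent growth values reflect cell death: -40 means 40% of the cells present at the start died, and -100 means all died.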 A number with no mark means an inactive call. Activity calls are given as the source filed them. The calls were made as follows: active = growth percent below 10; inactive = the rest.

As for `Oc1ccccc1-c1nnco1`, the growth was 100% in [1]; 97.5% in assay [2]; 45.5% in assay [3]; 93.2% in [4]; 82.9% in assay [5]; 91.8% in [6]. In addition, the growth was 102% in assay [7]; 89.9% in assay [8]; 87.7% in assay [9]; 101% in assay [10]; 96.4% in assay [11]; 107% in [12]. Also, the growth in [13] was 83.2%; in assay [14] it was 55%; in [15], 95.4%; in assay [16] it was 83%; in [17], 100%; in assay [18], 75.9%. In addition, the results for the growth in assay [19] and in assay [20] were 89% and 90.1%, respectively.
Turning to `CN(C)CCN(Cc1ccccc1)c1ccccc1`, the growth in assay [1] is 105%; in [2] it was 98.3%; in [3] it was 108%; in assay [4], 105%; in [5] it was 106%; in assay [6], 106%. The growth in [7] was 105%; in [8] it was 97.8%; in assay [9], 93.2%; in assay [10], 113%; in assay [11], 124%; in assay [12], 110%. The growth in assay [13] is 97.5%; in assay [14] it was 107%; in [15], 110%; in assay [16], 110%; in assay [17], 77.2%; in assay [18], 99%. For the same compound, the growth was 123% in assay [19] and 90.5% in [20].
As to `O=C(O)C(O)c1ccccc1` (stereo not given), the growth was 113% in assay [1]; 115% in assay [2]; 94.8% in assay [3]; 108% in assay [4]; 103% in assay [5]; 97.3% in assay [6]. The growth was 101% in [7]; 107% in [8]; 94.2% in [9]; 107% in [10]; 104% in assay [11]; 99.9% in [12]. Also, the growth was 106% in [13]; 84.5% in assay [14]; 103% in [15]; 103% in assay [16]; 96.8% in assay [17]; 93.9% in assay [18]. The results for the growth in assay [19] and in assay [20] were 106% and 102%, respectively.
Take `Cc1cc(N2CCC(N3CCCC3)CC2)nc(/N=C(\N)Nc2ccc(Cl)c(Cl)c2)n1`: the growth in [1] was -12.7% (active); in assay [2], -44.6% (active); in assay [3], -60.3% (active); in [4] it was 90.7%; in assay [5], -71.8% (active); in assay [6], 82.6%. Further, the growth was -94% (active) in assay [7]; -82.9% (active) in assay [8]; -90.8% (active) in assay [9]; -75% (active) in assay [10]; -71.7% (active) in assay [11]; 2.57% (active) in [12]. Also, the growth was 93.7% in assay [13]; -97.4% (active) in assay [14]; -86.3% (active) in assay [15]; -27.8% (active) in [16]; -40.6% (active) in [17]; 45.7% in assay [18]. For the same compound, the results for the growth in assay [19] and in assay [20] were -11.8% (active) and -19.8% (active), respectively.
Consider `O=C1OC[C@H]2[C@H](c3ccc(O)c(O)c3)c3cc(O)c(O)cc3C[C@H]12`, for which the growth in [1] was 116%; in [2], 115%; in [3], 116%; in [4] it was 120%; in [5], 116%; in assay [6], 46.7%. Further, the growth in assay [7] is 102%; in [8], 111%; in assay [9] it was 113%; in assay [10], 117%; in assay [11], 26.4%; in assay [12], 152%. The growth in assay [13] is 110%; in assay [14] it was 47.2%; in [15], 118%; in assay [16], 112%; in assay [17] it was 136%; in assay [18], 134%. In addition, the values for the growth in assay [19] and in assay [20] were 205% and 281%, respectively.
Regarding `CC(=O)c1c[nH]c2ccccc12`, the growth in assay [1] is 101%; in [2] it was 118%; in assay [3], 88.1%; in assay [4] it was 105%; in assay [5] it was 95.7%; in [6], 86.1%. Also, the growth in [7] is 103%; in assay [8] it was 97.5%; in assay [9], 102%; in assay [10] it was 103%; in assay [11], 161%; in assay [12], 99.2%. Besides, the growth in assay [13] was 99.2%; in assay [14], 74.7%; in [15], 108%; in [16], 107%; in assay [17], 80.1%; in assay [18] it was 103%. The growth in assay [19] is 102%; in assay [20], 104%.
Consider `O=[N+]([O-])c1ccc(N=Nc2ccccc2)cc1`, for which the growth in assay [1] is 100%; in assay [2], 92.2%; in assay [3] it was 88.5%; in assay [4] it was 96.7%; in [5] it was 90.5%; in assay [6], 83.5%. Moreover, the growth in assay [7] is 99%; in [8], 91.4%; in assay [9], 92%; in [10], 99.3%; in [11], 94.3%; in assay [12], 106%. For the same compound, the growth in [13] was 94.3%; in assay [14] it was 65.7%; in assay [15] it was 92.2%; in assay [16], 96.2%; in assay [17], 92.8%; in assay [18], 89.8%. Moreover, the growth in [19] is 38.7%; in [20], 79.1%.

For the origin of these results see PubChem BioAssay (NCI).
